# Results filed as inconclusive are left out. Values without a mark were called inactive. Calls of active or inactive are those of the source. Calls follow the shape of the dose curve; as a rule, active = well fitted inhibition curve with a large enough effect; inconclusive = small, poorly fitted or top-dose-only effect; inactive = flat fitted curve, though single readings scatter.
# Legend:
# Assay in all cases: Cytotoxic Profiling of Annotated Libraries Using Quantitative High-Throughput Screening (AID 1296008); also: nearly all actives have a fitted effect of over 60% in size
# Details in all cases: Five cell lines viability, CellTiter-Glo ATP luminescence, 48-72 h; max response: active compounds read low
# CRL-7250 = system: CRL-7250
# In short: (§1)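 Compounds were pin-transferred onto cells and incubated 48 or 72 hr at 37 degree Celsius, 95% humidity. CellTiter-Glo was added, plates sat 10 min at room temperature, then ATP-coupled luminescence was imaged as the viability read-out.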
# HaCat = system: HaCat
# In short: as §1
# KB-3-1 = system: KB-3-1
# In short: as §1
# NIH3T3 = system: NIH3T3
# In short: as §1
# % is scaled to controls: 0 for no effect and ±100 for the full control effect; potency is read from the fitted curve at half-maximal effect.
smiles,measurement,setting,value
Cc1ccc(S(=O)(=O)NCc2ccc(C(=O)NCCN(Cc3ccccc3)C(C)C)cc2)cc1,max response,CRL-7250,-10.1%
same,max response,HaCat,-19.3%
same,max response,KB-3-1,-24.2%
same,max response,NIH3T3,-5.87%
O=C(NC[C@H](O)CN1CCc2ccccc2C1)c1ccnc(NC2CCC2)c1,max response,CRL-7250,-5.29%
same,max response,HaCat,-27.8%
same,max response,KB-3-1,-4.24%
same,max response,NIH3T3,-20.6%
O=C1COc2nccc(-c3ccccc3F)c2CN1Cc1cc(C(F)(F)F)cc(C(F)(F)F)c1,outcome,CRL-7250,inactive
same,max response,HaCat,-0.797%
same,max response,KB-3-1,-2.61%
same,max response,NIH3T3,-11.4%
Clc1ncoc1-c1c[nH]c2ccccc12,outcome,CRL-7250,inactive
same,max response,HaCat,-17.9%
same,max response,KB-3-1,7.62%
same,max response,NIH3T3,-6.46%
c1cc(-c2cnn3cc(-c4ccc(N5CCNCC5)cc4)cnc23)c2cccnc2c1,outcome,CRL-7250,inactive
same,max response,HaCat,0.937%
same,Potency,KB-3-1,4.11 µM (active)
same,max response,NIH3T3,-2.87%
COc1cc(/C=N\NC(=O)c2ccc3c(c2)OCO3)ccc1OCc1ccccc1,max response,CRL-7250,3.71%
same,max response,HaCat,-3.21%
same,max response,KB-3-1,-9.36%
same,max response,NIH3T3,0.687%
C=C(C)C(=O)O[C@H]1[C@H]2C(=C)C(=O)O[C@@H]2/C=C(\CO)CC/C=C(/C=O)[C@@H]1O,max response,CRL-7250,-17.3%
same,max response,HaCat,-13.6%
same,outcome,KB-3-1,inactive
same,max response,NIH3T3,-6.9%
CCC/C=C\C=C/CCc1cc(O)c([C@@H]2O[C@H](CO)[C@@H](O)[C@H](O)[C@H]2O)c(O)c1C(=O)OC,max response,CRL-7250,-29.4%
same,max response,HaCat,-26.9%
same,max response,KB-3-1,-7.75%
same,max response,NIH3T3,-3.37%
COc1cc(CCc2cc(NC(=O)c3ccc(N4CC(C)NC(C)C4)cc3)n[nH]2)cc(OC)c1 (stereo not given),Potency,CRL-7250,9.2 µM (active)
same,max response,HaCat,4.79%
same,Potency,KB-3-1,11.6 µM (active)
same,Potency,NIH3T3,14.6 µM (active)
Cn1c(SCC(=O)N2CCC[C@H]2C(=O)Nc2ccccc2-c2ccccc2)nc2ccccc21,outcome,CRL-7250,inactive
same,max response,HaCat,-3.91%
same,max response,KB-3-1,7.08%
same,max response,NIH3T3,-3.15%
O=C(NCC1(N2CCN(c3ccccc3)CC2)CCOCC1)c1cccnc1Sc1ccccc1,outcome,CRL-7250,inactive
same,max response,HaCat,-2.8%
same,max response,KB-3-1,1.24%
same,outcome,NIH3T3,inactive
C/C=C/C=C/C=C/C(=O)O[C@@H]1C=C(CO)C(O)(C(=O)OC)[C@@]2(C)CCCC(C)(C)C12 (stereo not given in full),max response,CRL-7250,-4.29%
same,max response,HaCat,2.7%
same,max response,KB-3-1,-3.74%
same,max response,NIH3T3,4.09%
O=C(c1ccc(Cl)cc1)N1CCN(c2ccnc3cc(Cl)ccc23)CC1,max response,CRL-7250,3.03%
same,max response,HaCat,-18.2%
same,max response,KB-3-1,-24.7%
same,max response,NIH3T3,-1.68%
C=CC(C)(C)c1[nH]c2ccccc2c1C[C@@H]1NC(=O)[C@H](C)NC1=O,max response,CRL-7250,-22.2%
same,max response,HaCat,1.83%
same,max response,KB-3-1,3.23%
same,outcome,NIH3T3,inactive
CN(C)S(=O)(=O)c1ccc(NC(=S)N2CCC(C(O)(c3ccccc3)c3ccccc3)CC2)cc1,outcome,CRL-7250,inactive
same,max response,HaCat,3.08%
same,max response,KB-3-1,-18.9%
same,outcome,NIH3T3,inactive
C[C@@H]1O[C@@H](O[C@H]2[C@@H](OC(=O)[C@]34CCC(C)(C)CC3C3=CCC5[C@@]6(C)C[C@H](O)[C@H](O[C@@H]7O[C@H](CO)[C@@H](O)[C@H](O)[C@H]7O[C@@H]7OC[C@@H](O)[C@H](O)[C@H]7O)[C@@](C)(C(=O)O)C6CC[C@@]5(C)[C@]3(C)CC4)OC[C@H](O)[C@@H]2O)[C@H](O)[C@H](O)[C@H]1O[C@@H]1OC[C@@H](O)[C@H](O)[C@H]1O (stereo not given in full),max response,CRL-7250,4.52%
same,max response,HaCat,-2.16%
same,Potency,KB-3-1,2.45 µM (active)
same,max response,NIH3T3,1.11%
O=C(/C=C/c1ccccc1O)O[C@@H]1O[C@H](CO)[C@@H](O)[C@H](O)[C@H]1O,max response,CRL-7250,2.59%
same,max response,HaCat,-3.03%
same,outcome,KB-3-1,inactive
same,outcome,NIH3T3,inactive
CCC(C)C(=O)O[C@H]1[C@@H](OC(=O)c2ccoc2)C[C@](C)(O)[C@]23OC(C)(C)[C@H](C[C@H](OC(=O)c4ccoc4)[C@]12COC(C)=O)[C@H]3OC(C)=O (stereo not given in full),max response,CRL-7250,-11%
same,max response,HaCat,-1.74%
same,max response,KB-3-1,3.34%
same,outcome,NIH3T3,inactive
NS(=O)(=O)c1ccc(N2N=C(c3ccccc3)CC2c2ccccc2)cc1 (stereo not given),max response,CRL-7250,-0.316%
same,max response,HaCat,4.65%
same,max response,KB-3-1,-12.2%
same,max response,NIH3T3,2.93%
Cc1ccc(C(C)C)c(O[C@@H]2O[C@H](CO)[C@@H](O)[C@H](O)[C@H]2O)c1,Potency,CRL-7250,16.1 µM (active)
same,max response,HaCat,-17.5%
same,max response,KB-3-1,-7.27%
same,max response,NIH3T3,2.1%

# From PubChem BioAssay (NCATS)
